# Laboratory results from publication PMC11062922 (Nature Chemical Biology, 2023).
# Where two headings read alike, the source gives them in different places.
# Columns and labels:
# IRAK4 = conditions: read-out: apparent Kd, n = 1
# LATS1 = conditions: read-out: apparent Kd, n = 1
# [1] = compound concentrations:100 nM and 1000 nM (sheet 'Lestaurtinib' of Supplementary Table 1),run:Lestaurtinib_02577_R2,Plate:MR016
# [2] = compound concentrations:100 nM and 1000 nM (sheet 'Lestaurtinib' of Supplementary Table 1),run:Lestaurtinib_02577_R3,Plate:MR016
# [3] = compound concentrations:100 nM and 1000 nM (sheet 'Lestaurtinib' of Supplementary Table 1),run:Lestaurtinib_02601_R2,Plate:MR018
# [4] = compound concentrations:100 nM and 1000 nM (sheet 'Lestaurtinib' of Supplementary Table 1),run:Lestaurtinib_02606_R1,Plate:MR019
# [5] = compound concentrations:100 nM and 1000 nM (sheet 'Lestaurtinib' of Supplementary Table 1),run:Lestaurtinib_02624_R2,Plate:MR020
# [6] = compound concentrations:100 nM and 1000 nM (sheet 'Lestaurtinib' of Supplementary Table 1),run:Lestaurtinib_02624_R3,Plate:MR020
# [7] = compound concentrations:100 nM and 1000 nM (sheet 'Lestaurtinib' of Supplementary Table 1),run:Lestaurtinib_02748_R3,Plate:MR024
# [8] = compound concentrations:100 nM and 1000 nM (sheet 'Lestaurtinib' of Supplementary Table 1),run:Lestaurtinib_02752_R2,Plate:MR025
# [9] = compound concentrations:100 nM and 1000 nM (sheet 'Lestaurtinib' of Supplementary Table 1),run:Lestaurtinib_02752_R3,Plate:MR025
# [10] = compound concentrations:100 nM and 1000 nM (sheet 'Lestaurtinib' of Supplementary Table 1),run:Lestaurtinib_02765_R2,Plate:MR026
# [11] = compound concentrations:100 nM and 1000 nM (sheet 'Lestaurtinib' of Supplementary Table 1),run:Lestaurtinib_02768_R1,Plate:MR028
substance,measurement,setting,value
Lestaurtinib,potency estimated from few doses,IRAK4; [1],97.5 nM
same,potency estimated from few doses,IRAK4; [2],63.8 nM
same,potency estimated from few doses,"IRAK4; compound concentrations:100 nM and 1000 nM (sheet 'Lestaurtinib' of Supplementary Table 1),run:Lestaurtinib_02601_R1,Plate:MR018",144 nM
same,potency estimated from few doses,IRAK4; [3],142 nM
same,potency estimated from few doses,IRAK4; [4],88.5 nM
same,potency estimated from few doses,IRAK4; [5],143 nM
same,potency estimated from few doses,IRAK4; [6],124 nM
same,potency estimated from few doses,"IRAK4; compound concentrations:100 nM and 1000 nM (sheet 'Lestaurtinib' of Supplementary Table 1),run:Lestaurtinib_02724_R2,Plate:MR021",99.3 nM
same,potency estimated from few doses,"IRAK4; compound concentrations:100 nM and 1000 nM (sheet 'Lestaurtinib' of Supplementary Table 1),run:Lestaurtinib_02741_R1,Plate:MR023",89.6 nM
same,potency estimated from few doses,"IRAK4; compound concentrations:100 nM and 1000 nM (sheet 'Lestaurtinib' of Supplementary Table 1),run:Lestaurtinib_02741_R3,Plate:MR023",71.3 nM
same,potency estimated from few doses,IRAK4; [7],80.9 nM
same,potency estimated from few doses,IRAK4; [8],160 nM
same,potency estimated from few doses,IRAK4; [9],80.1 nM
same,potency estimated from few doses,IRAK4; [10],75.7 nM
same,potency estimated from few doses,"IRAK4; compound concentrations:100 nM and 1000 nM (sheet 'Lestaurtinib' of Supplementary Table 1),run:Lestaurtinib_02766_R2,Plate:MR027",146 nM
same,potency estimated from few doses,"IRAK4; compound concentrations:100 nM and 1000 nM (sheet 'Lestaurtinib' of Supplementary Table 1),run:Lestaurtinib_02766_R3,Plate:MR027",121 nM
same,potency estimated from few doses,IRAK4; [11],136 nM
same,potency estimated from few doses,"IRAK4; compound concentrations:100 nM and 1000 nM (sheet 'Lestaurtinib' of Supplementary Table 1),run:Lestaurtinib_02768_R2,Plate:MR028",97.8 nM
same,potency estimated from few doses,"IRAK4; compound concentrations:100 nM and 1000 nM (sheet 'Lestaurtinib' of Supplementary Table 1),run:Lestaurtinib_02795_R2,Plate:MR022",94.1 nM
same,potency estimated from few doses,"IRAK4; compound concentrations:100 nM and 1000 nM (sheet 'Lestaurtinib' of Supplementary Table 1),run:Lestaurtinib_02795_R3,Plate:MR022",239 nM
same,potency estimated from few doses,"IRAK4; compound concentrations:100 nM and 1000 nM (sheet 'Lestaurtinib' of Supplementary Table 1),run:Lestaurtinib_02896_R1,Plate:MR030",113 nM
same,potency estimated from few doses,"IRAK4; compound concentrations:100 nM and 1000 nM (sheet 'Lestaurtinib' of Supplementary Table 1),run:Lestaurtinib_03172_R2,Plate:MR031",66.2 nM
same,potency estimated from few doses,"IRAK4; compound concentrations:100 nM and 1000 nM (sheet 'Lestaurtinib' of Supplementary Table 1),run:Lestaurtinib_03252_R1,Plate:MR032",95.9 nM
same,potency estimated from few doses,"IRAK4; compound concentrations:100 nM and 1000 nM (sheet 'Lestaurtinib' of Supplementary Table 1),run:Lestaurtinib_03260_R2,Plate:MR033",132 nM
same,potency estimated from few doses,"IRAK4; compound concentrations:100 nM and 1000 nM (sheet 'Lestaurtinib' of Supplementary Table 1),run:Lestaurtinib_03260_R3,Plate:MR033",85.1 nM
same,potency estimated from few doses,"LATS1; compound concentrations:100 nM and 1000 nM (sheet 'Lestaurtinib' of Supplementary Table 1),run:Lestaurtinib_02339_R1,Plate:MR001",27.8 nM
same,potency estimated from few doses,"LATS1; compound concentrations:100 nM and 1000 nM (sheet 'Lestaurtinib' of Supplementary Table 1),run:Lestaurtinib_02339_R2,Plate:MR001",31.4 nM
same,potency estimated from few doses,"LATS1; compound concentrations:100 nM and 1000 nM (sheet 'Lestaurtinib' of Supplementary Table 1),run:Lestaurtinib_02339_R3,Plate:MR001",37.3 nM
same,potency estimated from few doses,"LATS1; compound concentrations:100 nM and 1000 nM (sheet 'Lestaurtinib' of Supplementary Table 1),run:Lestaurtinib_02364_R2,Plate:MR002",22.6 nM
same,potency estimated from few doses,"LATS1; compound concentrations:100 nM and 1000 nM (sheet 'Lestaurtinib' of Supplementary Table 1),run:Lestaurtinib_02364_R3,Plate:MR002",44.1 nM
same,potency estimated from few doses,"LATS1; compound concentrations:100 nM and 1000 nM (sheet 'Lestaurtinib' of Supplementary Table 1),run:Lestaurtinib_02367_R1,Plate:MR003",27.8 nM
same,potency estimated from few doses,"LATS1; compound concentrations:100 nM and 1000 nM (sheet 'Lestaurtinib' of Supplementary Table 1),run:Lestaurtinib_02367_R2,Plate:MR003",40.3 nM
same,potency estimated from few doses,"LATS1; compound concentrations:100 nM and 1000 nM (sheet 'Lestaurtinib' of Supplementary Table 1),run:Lestaurtinib_02367_R3,Plate:MR003",22.1 nM
same,potency estimated from few doses,"LATS1; compound concentrations:100 nM and 1000 nM (sheet 'Lestaurtinib' of Supplementary Table 1),run:Lestaurtinib_02381_R1,Plate:MR004",27 nM
same,potency estimated from few doses,"LATS1; compound concentrations:100 nM and 1000 nM (sheet 'Lestaurtinib' of Supplementary Table 1),run:Lestaurtinib_02407_R1,Plate:MR005",39.5 nM
same,potency estimated from few doses,"LATS1; compound concentrations:100 nM and 1000 nM (sheet 'Lestaurtinib' of Supplementary Table 1),run:Lestaurtinib_02407_R2,Plate:MR005",27.7 nM
same,potency estimated from few doses,"LATS1; compound concentrations:100 nM and 1000 nM (sheet 'Lestaurtinib' of Supplementary Table 1),run:Lestaurtinib_02422_R1,Plate:MR006",34.2 nM
same,potency estimated from few doses,"LATS1; compound concentrations:100 nM and 1000 nM (sheet 'Lestaurtinib' of Supplementary Table 1),run:Lestaurtinib_02422_R3,Plate:MR006",34.2 nM
same,potency estimated from few doses,"LATS1; compound concentrations:100 nM and 1000 nM (sheet 'Lestaurtinib' of Supplementary Table 1),run:Lestaurtinib_02437_R1,Plate:MR007",35 nM
same,potency estimated from few doses,"LATS1; compound concentrations:100 nM and 1000 nM (sheet 'Lestaurtinib' of Supplementary Table 1),run:Lestaurtinib_02437_R2,Plate:MR007",27 nM
same,potency estimated from few doses,"LATS1; compound concentrations:100 nM and 1000 nM (sheet 'Lestaurtinib' of Supplementary Table 1),run:Lestaurtinib_02437_R3,Plate:MR007",0.206 nM
same,potency estimated from few doses,"LATS1; compound concentrations:100 nM and 1000 nM (sheet 'Lestaurtinib' of Supplementary Table 1),run:Lestaurtinib_02438_R3,Plate:MR008",29 nM
same,potency estimated from few doses,"LATS1; compound concentrations:100 nM and 1000 nM (sheet 'Lestaurtinib' of Supplementary Table 1),run:Lestaurtinib_02443_R2,Plate:MR009",30.6 nM
same,potency estimated from few doses,"LATS1; compound concentrations:100 nM and 1000 nM (sheet 'Lestaurtinib' of Supplementary Table 1),run:Lestaurtinib_02443_R3,Plate:MR009",38.6 nM
same,potency estimated from few doses,"LATS1; compound concentrations:100 nM and 1000 nM (sheet 'Lestaurtinib' of Supplementary Table 1),run:Lestaurtinib_02482_R1,Plate:MR011",38.1 nM
same,potency estimated from few doses,"LATS1; compound concentrations:100 nM and 1000 nM (sheet 'Lestaurtinib' of Supplementary Table 1),run:Lestaurtinib_02482_R2,Plate:MR011",32.7 nM
same,potency estimated from few doses,"LATS1; compound concentrations:100 nM and 1000 nM (sheet 'Lestaurtinib' of Supplementary Table 1),run:Lestaurtinib_02482_R3,Plate:MR011",46 nM
same,potency estimated from few doses,"LATS1; compound concentrations:100 nM and 1000 nM (sheet 'Lestaurtinib' of Supplementary Table 1),run:Lestaurtinib_02572_R1,Plate:MR015",18 nM
same,potency estimated from few doses,"LATS1; compound concentrations:100 nM and 1000 nM (sheet 'Lestaurtinib' of Supplementary Table 1),run:Lestaurtinib_02572_R2,Plate:MR015",23.5 nM
same,potency estimated from few doses,"LATS1; compound concentrations:100 nM and 1000 nM (sheet 'Lestaurtinib' of Supplementary Table 1),run:Lestaurtinib_02572_R3,Plate:MR015",22.5 nM
same,potency estimated from few doses,"LATS1; compound concentrations:100 nM and 1000 nM (sheet 'Lestaurtinib' of Supplementary Table 1),run:Lestaurtinib_02577_R1,Plate:MR016",36.6 nM
same,potency estimated from few doses,LATS1; [1],51.4 nM
same,potency estimated from few doses,LATS1; [2],63.8 nM
same,potency estimated from few doses,"LATS1; compound concentrations:100 nM and 1000 nM (sheet 'Lestaurtinib' of Supplementary Table 1),run:Lestaurtinib_02584_R2,Plate:MR017",50.1 nM
same,potency estimated from few doses,"LATS1; compound concentrations:100 nM and 1000 nM (sheet 'Lestaurtinib' of Supplementary Table 1),run:Lestaurtinib_02584_R3,Plate:MR017",45.2 nM
same,potency estimated from few doses,LATS1; [3],79.1 nM
same,potency estimated from few doses,"LATS1; compound concentrations:100 nM and 1000 nM (sheet 'Lestaurtinib' of Supplementary Table 1),run:Lestaurtinib_02601_R3,Plate:MR018",55.9 nM
same,potency estimated from few doses,LATS1; [4],39.1 nM
same,potency estimated from few doses,"LATS1; compound concentrations:100 nM and 1000 nM (sheet 'Lestaurtinib' of Supplementary Table 1),run:Lestaurtinib_02606_R2,Plate:MR019",35.8 nM
same,potency estimated from few doses,"LATS1; compound concentrations:100 nM and 1000 nM (sheet 'Lestaurtinib' of Supplementary Table 1),run:Lestaurtinib_02624_R1,Plate:MR020",25.8 nM
same,potency estimated from few doses,LATS1; [5],40.9 nM
same,potency estimated from few doses,LATS1; [6],38.9 nM
same,potency estimated from few doses,"LATS1; compound concentrations:100 nM and 1000 nM (sheet 'Lestaurtinib' of Supplementary Table 1),run:Lestaurtinib_02724_R1,Plate:MR021",13.4 nM
same,potency estimated from few doses,"LATS1; compound concentrations:100 nM and 1000 nM (sheet 'Lestaurtinib' of Supplementary Table 1),run:Lestaurtinib_02724_R3,Plate:MR021",13.2 nM
same,potency estimated from few doses,"LATS1; compound concentrations:100 nM and 1000 nM (sheet 'Lestaurtinib' of Supplementary Table 1),run:Lestaurtinib_02741_R2,Plate:MR023",27 nM
same,potency estimated from few doses,"LATS1; compound concentrations:100 nM and 1000 nM (sheet 'Lestaurtinib' of Supplementary Table 1),run:Lestaurtinib_02748_R1,Plate:MR024",36.2 nM
same,potency estimated from few doses,LATS1; [7],56.4 nM
same,potency estimated from few doses,"LATS1; compound concentrations:100 nM and 1000 nM (sheet 'Lestaurtinib' of Supplementary Table 1),run:Lestaurtinib_02752_R1,Plate:MR025",27.3 nM
same,potency estimated from few doses,LATS1; [8],32.9 nM
same,potency estimated from few doses,LATS1; [9],52.3 nM
same,potency estimated from few doses,"LATS1; compound concentrations:100 nM and 1000 nM (sheet 'Lestaurtinib' of Supplementary Table 1),run:Lestaurtinib_02765_R1,Plate:MR026",40.4 nM
same,potency estimated from few doses,LATS1; [10],48.6 nM
same,potency estimated from few doses,"LATS1; compound concentrations:100 nM and 1000 nM (sheet 'Lestaurtinib' of Supplementary Table 1),run:Lestaurtinib_02765_R3,Plate:MR026",66.7 nM
same,potency estimated from few doses,LATS1; [11],31.7 nM
same,potency estimated from few doses,"LATS1; compound concentrations:100 nM and 1000 nM (sheet 'Lestaurtinib' of Supplementary Table 1),run:Lestaurtinib_02795_R1,Plate:MR022",15.1 nM
